Measured values: PubChem BioAssay (NCATS)
Results filed as inconclusive are left out. A number with no mark means an inactive call. Activity calls are given as the source filed them. The call rests on the fitted dose curve; in most records, active means well fitted cell-killing curve with a large enough effect; inconclusive means small, poorly fitted or top-dose-only effect, or effect the other way; inactive means no such curve, though single readings can be large or run the other way.

Assay: Viability qHTS for spleen associated tyrosine kinase inhibitor (SYKi) naive MV4-11 cells (AID 1963823); further: nearly all actives have a fitted effect of over 40% in size
Conditions: MV4-11 AML viability, CellTiter-Glo luminescence, 72 h; series mostly up to 45 µM; viability (% of control): at the top concentration
In short: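 In this viability screen, compounds acted on SYK inhibitor naive MV4-11 cells for three days (72 hr, 37 C). Remaining viable cells were measured by CellTiter-Glo luminescence following a 10 min room-temperature development.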
Potency means the concentration at half of the fitted maximal effect.

**Q.** For `COc1c2cc(c(O)c1OC)-c1cc(ccc1O)CCC(O)CCCC2` (configuration not stated), which Potency is on record?
**A.** Its Potency is 12.8 µM (active).

**Q.** With `CC(C)=CCC(O)/C(C)=C/CO[C@@H]1O[C@H](CO)[C@@H](O)[C@H](O)[C@H]1O` (some centres not stated) as the molecule, how does the “viability (% of control)” value read?
**A.** The value was 86.9%.

**Q.** For `CC(=O)CC1CCC(C(C)C(=O)OCC(O)CO)O1` (configuration not stated), which “viability (% of control)” value is on record?
**A.** Its value is 62.5%.

**Q.** With `COC(=O)C1=CO[C@@H](O[C@@H]2O[C@H](COC(=O)/C=C/c3cc(OC)c(O)c(OC)c3)[C@@H](O)[C@H](O)[C@H]2O)[C@@H]2C(CO)=CC[C@H]12` as the molecule, how does the “viability (% of control)” value read?
**A.** The value was 77.3% [at 17.3 µM].

**Q.** For `CC1=CC(=O)[C@]2(O[C@@H]3O[C@@H](C)[C@H](O)[C@@H](O)[C@H]3O)C=CO[C@@H](O[C@@H]3O[C@H](CO)[C@@H](O)[C@H](O)[C@H]3O)[C@H]12`, which “viability (% of control)” value is on record?
**A.** The value was 73.2% [at 17.3 µM].

**Q.** For `COC1=CC(=O)O[C@@H](/C=C/c2ccccc2)[C@@H]1O`, which “viability (% of control)” value is on record?
**A.** The value was 87.1%.

**Q.** With `COc1cc(C)c(C(=O)O[C@H]2[C@@H](OC(C)=O)[C@H](n3ccc(=O)[nH]c3=O)O[C@@H]2CO)c(OC)c1` as the molecule, how does the “viability (% of control)” value read?
**A.** Its value is 79% [at 17.3 µM].

**Q.** With `CN([C@H]1c2cc(OCCCC(F)(F)F)ccc2OC(C)(C)[C@@H]1O)S(C)(=O)=O` as the molecule, how does the “viability (% of control)” value read?
**A.** The value was 69.6%.

**Q.** With `CC(C)C[C@H](CC(=O)NO)C(=O)N[C@@H](Cc1ccc2ccccc2c1)C(=O)N[C@@H](C)C(=O)NCCN` as the molecule, how does the “viability (% of control)” value read?
**A.** Its value is 82.2%.

**Q.** For `CC1(C)CCC(C)(C)c2cc3c(cc21)Sc1ccccc1N=C3c1ccc(C(=O)O)cc1`, which “viability (% of control)” value is on record?
**A.** Its value is 63.5%.

**Q.** Which “viability (% of control)” value does the source give for `CC(=O)O[C@H](C[C@@H](C)[C@H]1C(=O)[C@H](O)[C@@]2(C)[C@@H]3CCC4C(C)(C)[C@@H](O[C@@H]5OC[C@H](O)[C@H](O)[C@H]5O)CC[C@@]45C[C@@]35CC[C@]12C)[C@@H]1OC1(C)C` (some centres not stated) here?
**A.** Its value is 68.6% [at 17.3 µM].

**Q.** With `NC1Nc2ccccc2C1(N)CC1NC(=O)C(Cc2ccccc2)NC(=O)C(Cc2ccccc2)NC1=O` (configuration not stated) as the molecule, how does the “viability (% of control)” value read?
**A.** The value was 62.1% [at 17.3 µM].

**Q.** Which Potency does the source give for `CCCN(CCC)C(=O)C1=Cc2ccc(-c3ccc(C(=O)N4CCCC4)cc3)cc2N=C(N)C1` here?
**A.** Its Potency is 8.33 µM (active).

**Q.** For `N#CC(CCCN1CCN(/N=C/c2cccnc2)CC1)(c1ccccc1)c1ccccc1`, which Potency is on record?
**A.** Its Potency is 2.06 µM (active).

**Q.** With `CC(=O)O[C@H]1CC2C(COC(=O)CC(C)C)=CO[C@@H](OC(=O)CC(C)C)C2[C@]12CO2` (some centres not stated) as the molecule, how does the Potency read?
**A.** The Potency was 1.42 µM (active).

**Q.** For `O=C(O)c1c[nH]c2c(ccc3ccccc32)c1=O`, which Potency is on record?
**A.** The Potency was 23.1 µM (active).

**Q.** Which “viability (% of control)” value does the source give for `CCC1OC(=O)C(C)CC(C)C(=O)/C(C)=C/C(C)C(=O)/C=C/C1(C)O` (configuration not stated) here?
**A.** The value was 68.1%.

**Q.** Which “viability (% of control)” value does the source give for `CC(C)CC1NC(=O)C(C)NC(=O)C(CC(C)C)OC(=O)CCCNC1=O` (configuration not stated) here?
**A.** Its value is 88.8%.

**Q.** For `COc1cc(Nc2ccc([N+](=O)[O-])cc2C(=O)O)cc2ccccc12`, which “viability (% of control)” value is on record?
**A.** The value was 78.6%.

**Q.** Which “viability (% of control)” value does the source give for `COc1ccc(CNCc2cccc3ccccc23)cc1` here?
**A.** Its value is 57.1%.

**Q.** Which “viability (% of control)” value does the source give for `C[C@@]1(F)[C@H](O)[C@@H](CO)O[C@H]1n1ccc(N)nc1=O` here?
**A.** Its value is 76%.

**Q.** For `CO[C@H]1/C=C/C=C/C=C/C[C@H](OC(=O)[C@@H](C)NC(=O)C2CCCCC2)[C@H](C)[C@@H](O)/C(C)=C/CCc2cc(O)cc(c2)NC(=O)C1`, which Potency is on record?
**A.** The Potency was 0.0968 µM (active).

**Q.** For `CCN(CC)CC1CCN(c2ncc3ncnc(Nc4ccc(F)c(Cl)c4)c3n2)CC1`, which Potency is on record?
**A.** Its Potency is 2.91 µM (active).

**Q.** With `C=CC(C)(O)CC/C=C(/C)COC(=O)C(C)C1CCC(C)(C=C)O1` (configuration not stated) as the molecule, how does the “viability (% of control)” value read?
**A.** Its value is 60.9%.

**Q.** Which “viability (% of control)” value does the source give for `Cc1csc(N(C(=O)CSc2ccc(-c3ccccc3)nn2)C2CC2)n1` here?
**A.** Its value is 75.7%.

**Q.** Which “viability (% of control)” value does the source give for `COc1ccc(/C=C/C(=O)O[C@@H]2[C@@H](OC(C)=O)[C@@H](OC(C)=O)[C@H](O[C@H]3[C@@H]4C=CO[C@@H](O[C@@H]5O[C@H](CO)[C@@H](O)[C@H](O)[C@H]5O)[C@@H]4[C@@]4(CO)O[C@@H]34)O[C@H]2C)cc1O` here?
**A.** The value was 72.8% [at 17.3 µM].

**Q.** For `CC1(C)CCC(C)(C)c2cc([C@@H](O)C(=O)Nc3ccc(C(=O)O)cc3F)ccc21`, which Potency is on record?
**A.** The Potency was 4.11 µM (active).

**Q.** For `CC1=C(C)C(=O)OC(C(C)C2CCC3C4CC=C5CC(OC6OC(COC7OC(CO)C(O)C(O)C7O)C(O)C(O)C6O)CC(O)C5(C)C4CCC23C)C1` (configuration not stated), which “viability (% of control)” value is on record?
**A.** Its value is 63.8% [at 17.3 µM].

**Q.** Which “viability (% of control)” value does the source give for `CN(C/C=C/C#CC(C)(C)C)Cc1cccc2ccccc12` here?
**A.** Its value is 76.8%.

**Q.** Which Potency does the source give for `C[C@@H]1CC2C3C[C@H](F)C4=CC(=O)C=C[C@]4(C)[C@@]3(F)[C@@H](O)C[C@]2(C)[C@@]1(OC(=O)c1ccco1)C(=O)SCF` (some centres not stated) here?
**A.** The Potency was 6.61 µM (active).

**Q.** Which Potency does the source give for `CC(=O)O[C@]1(C(C)=O)CC[C@H]2[C@@H]3CCC4=CC(=O)CCC4=C3[C@@H](c3ccc(N(C)C)cc3)C[C@@]21C` here?
**A.** Its Potency is 25.9 µM (active).

**Q.** With `CC(C)C(NC(=O)c1ccc(O)cc1)C(=O)N1CCCC1C(=O)Nc1c(O)cccc1C(=O)O` (configuration not stated) as the molecule, how does the “viability (% of control)” value read?
**A.** The value was 77.5% [at 17.3 µM].
